Records with an inconclusive call do not appear. Some structures have more than one record in an assay (separate samples or runs), and their calls can disagree. The source made the active and inactive calls. Rule for the calls, unless noted: active = hit-call score of the fitted dose curve at least 0.9, where 1 is the maximum; inactive = score below 0.9.
Tests used:
[1] = target: human RAR-related Orphan Receptor beta (RORb), RORB (gene 6096) (UniProt Q92753); assay: ATG_RORb_TRANS: Attagene TRANS-FACTORIAL HepG2 Assay for human RAR-related Orphan Receptor beta (RORb) (AID 2283010; active = hit-call score of the fitted dose curve at least 0.9, where 1 is the maximum)
human RAR-related Orphan Receptor beta (RORb), RORB (gene 6096), sequence (Q92753 whole entry, looked up, the tested form may be a part): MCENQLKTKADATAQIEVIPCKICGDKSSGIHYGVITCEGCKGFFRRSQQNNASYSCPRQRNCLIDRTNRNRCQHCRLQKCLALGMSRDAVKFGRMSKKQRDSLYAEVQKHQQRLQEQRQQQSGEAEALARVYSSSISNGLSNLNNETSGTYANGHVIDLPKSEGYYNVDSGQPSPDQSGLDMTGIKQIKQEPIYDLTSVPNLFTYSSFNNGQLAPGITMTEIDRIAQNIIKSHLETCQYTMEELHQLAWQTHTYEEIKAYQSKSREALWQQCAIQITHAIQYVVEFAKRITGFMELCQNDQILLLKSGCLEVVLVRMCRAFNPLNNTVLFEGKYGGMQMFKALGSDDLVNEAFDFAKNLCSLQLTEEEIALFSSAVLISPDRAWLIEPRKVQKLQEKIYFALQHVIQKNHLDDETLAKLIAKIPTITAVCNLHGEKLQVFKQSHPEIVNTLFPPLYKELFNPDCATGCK
Procedure, shortened: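 Readout is reporter-gene mRNA induction, detected as fluorescence after RT-PCR and capillary electrophoresis, fitted for gain of signal against DMSO controls. Transiently transfected HepG2 liver cells carrying GAL4-UAS reporter constructs were treated for 24 hours.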

[2] = target: human RAR-related Orphan Receptor gamma (RORg), RORC (gene 6097) (UniProt P51449); assay: ATG_RORg_TRANS: Attagene TRANS-FACTORIAL HepG2 Assay for human RAR-related Orphan Receptor gamma (RORg) (AID 2283011; active = hit-call score of the fitted dose curve at least 0.9, where 1 is the maximum)
human RAR-related Orphan Receptor gamma (RORg), RORC (gene 6097), sequence (P51449 whole entry, looked up, the tested form may be a part): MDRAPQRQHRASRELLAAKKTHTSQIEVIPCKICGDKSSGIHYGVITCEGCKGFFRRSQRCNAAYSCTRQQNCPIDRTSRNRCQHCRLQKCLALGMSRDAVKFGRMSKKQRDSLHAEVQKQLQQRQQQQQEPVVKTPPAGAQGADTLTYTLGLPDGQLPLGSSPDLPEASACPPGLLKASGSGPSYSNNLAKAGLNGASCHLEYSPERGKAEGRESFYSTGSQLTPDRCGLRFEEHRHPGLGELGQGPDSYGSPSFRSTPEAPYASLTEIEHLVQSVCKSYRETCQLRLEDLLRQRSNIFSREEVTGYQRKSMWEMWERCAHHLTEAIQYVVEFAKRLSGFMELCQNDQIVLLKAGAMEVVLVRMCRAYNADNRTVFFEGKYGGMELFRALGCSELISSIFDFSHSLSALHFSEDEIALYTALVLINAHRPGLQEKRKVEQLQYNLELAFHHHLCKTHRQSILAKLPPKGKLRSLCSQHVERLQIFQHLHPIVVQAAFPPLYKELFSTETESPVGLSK
Procedure, shortened: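 HepG2 cells transiently transfected with GAL4-UAS reporter units and chimeric RORg-Gal4 construct; after 24 h chemical exposure, reporter mRNA measured by RT-PCR with fluorescent capillary electrophoresis, gain of signal fitted against DMSO.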

[3] = target: human Retinoid X Receptor beta (RXRb), RXRB (gene 6257) (UniProt P28702); assay: ATG_RXRb_TRANS: Attagene TRANS-FACTORIAL HepG2 Assay for human Retinoid X Receptor beta (RXRb) (AID 2283013; active = hit-call score of the fitted dose curve at least 0.9, where 1 is the maximum)
human Retinoid X Receptor beta (RXRb), RXRB (gene 6257), sequence (P28702 whole entry, looked up, the tested form may be a part): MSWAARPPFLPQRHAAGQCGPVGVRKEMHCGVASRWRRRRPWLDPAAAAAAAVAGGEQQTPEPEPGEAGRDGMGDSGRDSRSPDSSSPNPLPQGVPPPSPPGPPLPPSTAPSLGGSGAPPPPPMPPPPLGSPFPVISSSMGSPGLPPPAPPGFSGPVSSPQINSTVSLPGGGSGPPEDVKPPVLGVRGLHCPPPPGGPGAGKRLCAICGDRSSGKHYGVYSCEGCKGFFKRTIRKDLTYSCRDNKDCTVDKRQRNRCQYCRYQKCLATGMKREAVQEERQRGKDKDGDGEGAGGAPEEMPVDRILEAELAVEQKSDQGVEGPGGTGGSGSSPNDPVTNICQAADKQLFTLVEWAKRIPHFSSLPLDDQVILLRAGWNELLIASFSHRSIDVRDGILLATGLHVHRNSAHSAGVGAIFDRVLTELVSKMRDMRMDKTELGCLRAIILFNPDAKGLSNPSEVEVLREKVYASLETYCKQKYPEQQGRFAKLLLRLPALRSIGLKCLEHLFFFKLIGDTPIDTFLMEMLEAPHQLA
Procedure, shortened: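 Transfect HepG2 with GAL4-UAS multi-reporter constructs (chimeric NR-Gal4, TRANS format); dose compound 24 h; isolate RNA, RT-PCR, FAM primer extension, HpaI digest; quantify by capillary electrophoresis; positive direction vs DMSO.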

[4] = target: human Vitamin D Receptor (VDR), VDR (gene 7421) (UniProt P11473); assay: ATG_VDR_TRANS: Attagene TRANS-FACTORIAL HepG2 Assay for human Vitamin D Receptor (VDR) (AID 2283022; active = hit-call score of the fitted dose curve at least 0.9, where 1 is the maximum)
human Vitamin D Receptor (VDR), VDR (gene 7421), sequence (P11473 whole entry, looked up, the tested form may be a part): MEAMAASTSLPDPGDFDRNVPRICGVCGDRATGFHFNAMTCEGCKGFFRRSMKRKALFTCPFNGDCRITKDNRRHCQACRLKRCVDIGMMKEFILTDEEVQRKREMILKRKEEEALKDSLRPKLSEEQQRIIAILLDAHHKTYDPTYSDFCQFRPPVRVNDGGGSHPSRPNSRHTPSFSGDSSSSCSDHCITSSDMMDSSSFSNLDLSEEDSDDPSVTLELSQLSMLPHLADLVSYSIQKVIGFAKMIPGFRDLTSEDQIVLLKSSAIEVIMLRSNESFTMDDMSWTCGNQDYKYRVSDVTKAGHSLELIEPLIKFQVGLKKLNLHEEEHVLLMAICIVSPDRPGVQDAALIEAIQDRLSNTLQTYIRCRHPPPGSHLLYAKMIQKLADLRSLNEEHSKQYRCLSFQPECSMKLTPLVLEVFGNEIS
Procedure, shortened: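 HepG2 cells were transiently transfected with GAL4-UAS reporter units and a chimeric VDR-Gal4 construct, then dosed for 24 hours. Reporter mRNA was quantified by RT-PCR, fluorescent labeling, HpaI digestion and capillary electrophoresis; gain of signal analysed vs DMSO.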

[5] = target: Retinoic acid receptor RXR-alpha (Homo sapiens) (UniProt P19793); assay: ATG_RXRa_TRANS: Attagene TRANS-FACTORIAL HepG2 Assay for human Retinoid X Receptor alpha (RXRa) (AID 2283012; active = hit-call score of the fitted dose curve at least 0.9, where 1 is the maximum)
Retinoic acid receptor RXR-alpha (Homo sapiens), sequence (P19793 whole entry, looked up, the tested form may be a part): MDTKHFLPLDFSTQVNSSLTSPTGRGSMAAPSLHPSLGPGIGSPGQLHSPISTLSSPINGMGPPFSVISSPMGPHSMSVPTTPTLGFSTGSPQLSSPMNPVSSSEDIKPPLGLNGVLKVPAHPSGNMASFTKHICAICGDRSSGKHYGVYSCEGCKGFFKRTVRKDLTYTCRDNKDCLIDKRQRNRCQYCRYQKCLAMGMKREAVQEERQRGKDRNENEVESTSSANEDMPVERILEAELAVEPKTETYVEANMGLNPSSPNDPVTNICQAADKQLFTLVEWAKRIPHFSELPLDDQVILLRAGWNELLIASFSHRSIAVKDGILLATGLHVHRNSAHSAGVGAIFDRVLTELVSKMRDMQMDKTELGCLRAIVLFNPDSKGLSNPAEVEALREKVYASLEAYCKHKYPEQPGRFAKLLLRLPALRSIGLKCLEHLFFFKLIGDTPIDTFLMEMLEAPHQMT
Procedure, shortened: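 Transient transfection of human HepG2 with multiple GAL4-UAS reporter constructs; 24 h compound exposure; total RNA isolated, reverse-transcribed, PCR-amplified, 6-FAM labelled, HpaI-cut, resolved by capillary electrophoresis. Positive-direction fit versus DMSO.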

[6] = target: human Thyroid Receptor alpha (THRa1), THRA (gene 7067) (UniProt P10827); assay: ATG_THRa1_TRANS: Attagene TRANS-FACTORIAL HepG2 Assay for human Thyroid Receptor alpha (THRa1) (AID 2283014; active = hit-call score of the fitted dose curve at least 0.9, where 1 is the maximum)
human Thyroid Receptor alpha (THRa1), THRA (gene 7067), sequence (P10827 whole entry, looked up, the tested form may be a part): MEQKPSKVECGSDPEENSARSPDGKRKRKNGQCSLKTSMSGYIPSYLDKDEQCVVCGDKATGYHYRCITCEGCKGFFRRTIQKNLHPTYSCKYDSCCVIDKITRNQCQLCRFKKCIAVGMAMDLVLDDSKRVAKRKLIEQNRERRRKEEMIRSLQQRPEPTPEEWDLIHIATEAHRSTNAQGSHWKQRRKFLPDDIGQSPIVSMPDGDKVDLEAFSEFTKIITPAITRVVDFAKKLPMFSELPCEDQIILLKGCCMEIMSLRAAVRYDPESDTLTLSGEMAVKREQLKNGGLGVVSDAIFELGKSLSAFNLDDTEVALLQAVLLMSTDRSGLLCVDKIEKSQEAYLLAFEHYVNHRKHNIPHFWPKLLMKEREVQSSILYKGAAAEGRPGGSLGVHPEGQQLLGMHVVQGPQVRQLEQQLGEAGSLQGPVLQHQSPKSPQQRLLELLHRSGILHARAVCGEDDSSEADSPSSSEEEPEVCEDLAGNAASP
Procedure, shortened: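 HepG2 cells transiently transfected with chimeric NR-Gal4 and GAL4-UAS reporter units, dosed 24 h. Reporter mRNA quantified by RT-PCR, fluorescent labeling, HpaI digestion and capillary electrophoresis; gain-of-signal fit versus DMSO.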

[7] = read-out: E-selectin (Homo sapiens) (UniProt P16581); assay: BSK_3C_Eselectin: BioMAP Diversity Plus: 3C Assay for Eselectin Biomarker Activity (AID 2283015); details: primary human endothelial cells (HUVEC); actives raise or lower the signal;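 note: cell surface E-selectin protein quantified by ELISA 24 h after dosing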
Procedure, shortened: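 Primary human umbilical vein endothelial cells (3C system), read 24 h after compound addition; E-selectin measured by ELISA. Bidirectional curve fitting against DMSO baseline; cytotoxicity by parallel SRB total-protein staining.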

[8] = read-out: Interleukin-1 alpha (IL1a), IL1A (gene 3552); assay: BSK_BE3C_IL1a: BioMAP Diversity Plus: BE3C Assay for Interleukin-1 alpha (IL1a) Biomarker Activity (AID 2283016); details: primary human bronchial epithelial cells; actives raise or lower the signal
Procedure, shortened: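 BE3C primary human bronchial epithelium; cpd 24 h; IL-1a by ELISA; bidirectional fit vs DMSO; parallel SRB (0.1% SRB, 10% TCA fix, 560 nm) for cytotoxicity.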

[9] = read-out: Monocyte Chemoattractant Protein-1 (MCP1), CCL2 (gene 6347); assay: BSK_3C_MCP1: BioMAP Diversity Plus: 3C Assay for Monocyte Chemoattractant Protein-1 (MCP1) Biomarker Activity (AID 2283017); details: primary human endothelial cells (HUVEC); actives raise or lower the signal
Procedure, shortened: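 Human umbilical vein endothelial cells (3C system) exposed to chemicals for 24 h; MCP-1 quantified by ELISA against the DMSO baseline with bidirectional fitting, and parallel SRB staining used to assess cytotoxicity.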

[10] = read-out: Monocyte Chemoattractant Protein-1 (MCP1), CCL2 (gene 6347); assay: BSK_4H_MCP1: BioMAP Diversity Plus: 4H Assay for Monocyte Chemoattractant Protein-1 (MCP1) Biomarker Activity (AID 2283018); details: primary human endothelial cells (HUVEC); actives raise or lower the signal
Procedure, shortened: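 ELISA read-out of MCP-1 from human vascular endothelial primary cells taken at 24 hours after compound exposure. Activity was fitted in both directions relative to DMSO, which served as negative control.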

[11] = read-out: Human Leukocyte Antigen - DR isotype (HLADR), HLA-DRA (gene 3122); assay: BSK_3C_HLADR: BioMAP Diversity Plus: 3C Assay for Human Leukocyte Antigen - DR isotype (HLADR) Biomarker Activity (AID 2283019); details: primary human endothelial cells (HUVEC); actives raise or lower the signal;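 note: ELISA of cell-surface HLA-DR on HUVEC 24 h after dosing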
Procedure, shortened: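 HUVEC monoculture, HLA-DR measured by ELISA 24 h after chemical dosing. Fitted bidirectionally against DMSO baseline; parallel SRB staining assessed cytotoxicity, with 3C proliferation read by SRB at 48 h.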

[12] = read-out: Interleukin-8 (IL8), CXCL8 (gene 3576); assay: BSK_3C_IL8: BioMAP Diversity Plus: 3C Assay for Interleukin-8 (IL8) Biomarker Activity (AID 2283020); details: primary human endothelial cells (HUVEC); actives raise or lower the signal
Procedure, shortened: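 ELISA read-out of IL-8 from human umbilical vein endothelium, measured 24 h after chemical dosing. Activity is expressed relative to DMSO negative control, with both increases and decreases fitted.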

[13] = read-out: Monokine induced gamma interferon (MIG), CXCL9 (gene 4283); assay: BSK_3C_MIG: BioMAP Diversity Plus: 3C Assay for Monokine induced gamma interferon (MIG) Biomarker Activity (AID 2283021); details: primary human endothelial cells (HUVEC); actives raise or lower the signal
Procedure, shortened: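 Read-out is ELISA detection of MIG on human umbilical vein endothelial cells, taken 24 h after dosing. Gain or loss of signal was scored relative to DMSO controls using bidirectional curve fitting.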

[14] = BSK_3C_SRB: Viability Assessment in the BioMAP Diversity Plus: 3C Assay (AID 2283023); details: primary human endothelial cells (HUVEC);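 note: fitted both ways against DMSO so a hit may be signal rise or drop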
Procedure, shortened: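 Human umbilical vein endothelial cells in the 3C system, treated 24 h. Total protein measured by 0.1% sulforhodamine B staining after 10% TCA fixation, read at 560 nm; bidirectional fit versus DMSO.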

[15] = read-out: Matrix Metallopeptidase 1 (MMP1), MMP1 (gene 4312); assay: BSK_BE3C_MMP1: BioMAP Diversity Plus: BE3C Assay for Matrix Metallopeptidase 1 (MMP1) Biomarker Activity (AID 2283024); details: primary human bronchial epithelial cells; actives raise or lower the signal
Procedure, shortened: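 Human bronchial epithelial cells (BE3C system) exposed to compound for 24 h; MMP1 then quantified by ELISA. Activity was fitted in both directions relative to DMSO.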

[16] = read-out: Pselectin, SELP (gene 6403); assay: BSK_4H_Pselectin: BioMAP Diversity Plus: 4H Assay for Pselectin Biomarker Activity (AID 2283026); details: primary human endothelial cells (HUVEC); actives raise or lower the signal
Procedure, shortened: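 ELISA read-out of P-selectin on human umbilical vein endothelium after 24 h of dosing. Values derive from bidirectional fitting relative to DMSO. Parallel SRB protein staining flagged overt cytotoxicity.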

[17] = BSK_4H_SRB: Viability Assessment in the BioMAP Diversity Plus: 4H Assay (AID 2283027); details: primary human endothelial cells (HUVEC);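 note: cells exposed to compound for 24 h before staining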
Procedure, shortened: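 Human umbilical vein endothelial cells, 24 h after chemical dosing; total protein measured by 0.1% sulforhodamine B staining after 10% TCA fixation, read at 560 nm. Bidirectional fitting against DMSO.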

[18] = BSK_BE3C_SRB: Viability Assessment in the BioMAP Diversity Plus: BE3C Assay (AID 2283028); details: primary human bronchial epithelial cells
Procedure, shortened: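 Human bronchial epithelial primary cells in confluent culture, 24 h after chemical dosing; total protein by 0.1% SRB staining after 10% TCA fixation, read at 560 nm. Bidirectional fitting versus DMSO baseline.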

[19] = read-out: Thrombomodulin, THBD (gene 7056); assay: BSK_3C_Thrombomodulin: BioMAP Diversity Plus: 3C Assay for Thrombomodulin Biomarker Activity (AID 2283029); details: primary human endothelial cells (HUVEC); actives raise or lower the signal
Procedure, shortened: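 Read-out is ELISA of thrombomodulin on human umbilical vein endothelium 24 h after chemical dosing. Gain or loss of signal is scored relative to DMSO. Overt cytotoxicity is checked in parallel cultures by sulforhodamine B staining.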

[20] = BSK_3C_Vis: BioMAP Diversity Plus: 3C Assay for Morphology Visualization (AID 2283025); details: primary human endothelial cells (HUVEC);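 note: fitted both ways so gain or loss versus DMSO counts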
Procedure, shortened: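 Chemicals were added to primary human umbilical vein endothelium, cells were incubated 24 h, and morphology was then visualized by light microscopy. Gain or loss of signal was fitted bidirectionally relative to DMSO.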

Measured: AC50

E-selectin (Homo sapiens), sequence (P16581 whole entry, looked up): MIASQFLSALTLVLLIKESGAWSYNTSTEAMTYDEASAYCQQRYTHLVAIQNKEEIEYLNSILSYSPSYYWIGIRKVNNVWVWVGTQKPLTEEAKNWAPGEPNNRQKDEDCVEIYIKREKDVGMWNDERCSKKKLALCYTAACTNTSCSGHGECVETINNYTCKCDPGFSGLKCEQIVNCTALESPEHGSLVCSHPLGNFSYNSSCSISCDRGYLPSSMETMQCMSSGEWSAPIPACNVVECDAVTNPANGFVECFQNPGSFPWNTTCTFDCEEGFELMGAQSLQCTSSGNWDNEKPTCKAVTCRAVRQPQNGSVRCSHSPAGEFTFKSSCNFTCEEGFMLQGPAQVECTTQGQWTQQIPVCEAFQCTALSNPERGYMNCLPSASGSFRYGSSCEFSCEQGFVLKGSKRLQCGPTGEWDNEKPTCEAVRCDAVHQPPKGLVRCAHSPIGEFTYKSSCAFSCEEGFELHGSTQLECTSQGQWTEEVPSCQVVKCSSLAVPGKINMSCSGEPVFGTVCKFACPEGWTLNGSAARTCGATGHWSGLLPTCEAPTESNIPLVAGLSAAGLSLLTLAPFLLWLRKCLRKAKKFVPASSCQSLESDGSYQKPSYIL

CC(C)(C)c1cc(CCC(=O)OCC(COC(=O)CCc2cc(C(C)(C)C)c(O)c(C(C)(C)C)c2)(COC(=O)CCc2cc(C(C)(C)C)c(O)c(C(C)(C)C)c2)COC(=O)CCc2cc(C(C)(C)C)c(O)c(C(C)(C)C)c2)cc(C(C)(C)C)c1O
active: [3] 22.3 µM
inactive: [1] | [2] | [4]

COC(F)(C(F)F)C(F)(F)F (stereo unspecified)
inactive: [1] | [2] | [5] | [6] | [7] | [8] | [9] | [10] | [11] | [12] | [13] | [4] | [14] | [15] | [16] | [17] | [18] | [19]

O=C(c1ccccc1)c1ccc(O)cc1O
active: [3] 35 µM
inactive: [1] | [2] | [6] | [7] | [9] | [10] | [11] | [12] | [13] | [14] | [20] | [16] | [17] | [18] | [19]

Cc1ccc([N+](=O)[O-])c(C)c1
inactive: [1] | [2] | [5] | [3] | [6]

COC(=O)c1ccc(C=O)cc1
inactive: [1] | [2]

CCOC(=O)C1CC(=O)C(=C(O)C2CC2)C(=O)C1 (stereo unspecified)
inactive: [1]

C=CCOC(=O)CC(C)C
inactive: [1] | [2] | [4]

NC(=O)C(F)(F)C(F)(F)C(F)(F)C(F)(F)C(F)(F)C(F)(F)C(F)(F)F
inactive: [1] | [2] | [3] | [6] | [7] | [9] | [10] | [12] | [13] | [14] | [15] | [16] | [17] | [18] | [19]

CCOC(OCC)OCC
inactive: [1] | [2] | [4]

O=C(O)C(F)(F)C(F)(F)C(F)(F)C(F)(F)C(F)(F)C(F)(F)C(F)F
active: [12] 30 µM | [15] 12 µM
inactive: [1] | [2] | [5] | [3] | [6] | [7] | [8] | [9] | [10] | [11] | [12] | [13] | [4] | [15] | [16] | [17] | [18]

O=C(O)CCC(F)(F)C(F)(F)C(F)(F)C(F)(F)C(F)(F)C(F)(F)C(F)(F)F
inactive: [1] | [2] | [5] | [7] | [9] | [10] | [11] | [12] | [13] | [4] | [14] | [16] | [17] | [18]
active: [3] 41.3 µM

Reference: PubChem BioAssay (EPA / NIEHS)
